High-throughput results as filed in PubChem BioAssay.
GBA mod: Glucocerebrosidase. Lysosomal acid glucosylceramidase (Homo sapiens), P04062. purified enzyme, resorufin glucoside fluorescence (screen aimed at inhibitors), 20 min. Potency, µM. actives 1.1% (n = 48,000). AID 360, 2006; in the data active = potency below about 15 µM; inconclusive = mostly about 16 µM to 33 µM;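 also: the screen sought inhibitors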
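Normal human glucocerebrosidase (0.2 nM final) was assayed with resorufin β-D-glucopyranoside (30 uM final) in 50mM citric acid/KH2PO4, 10mM sodium taurocholate, 0.01% tween-20, pH 5.9. Compounds were titrated; fluorescence (Ex 548, Em 600) read after 20 min at RT.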
PK Bst: Pyruvate Kinase; purified pyruvate kinase, luminescence ATP production; ribose 5-phosphate activator present at AC10; Potency, µM; actives 1.2% (n = 51,000); in the data active = potency below about 11 µM; inconclusive = mostly about 12 µM to 25 µM;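 the screen sought inhibitors and activators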;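 also: scaled between full activation by ribose 5 phosphate and full inhibition by luteolin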
Luciferase inh: qHTS Assay for Inhibitors of Firefly Luciferase; actives 2.2% (n = 72,000); purified firefly luciferase, luminescence, 8 min; Luciferin 4-monooxygenase (Photinus pyralis), P08659; Potency, µM (titrated, usually from 57.1 µM), without a hit: at the top dose activity change, negative = inhibition, usual class: inhibitors; active = well fitted inhibition curve with a large enough effect; inconclusive = small, poorly fitted or top-dose-only effect; also: % is scaled to controls: 0 for no effect and ±100 for the full control effect; nearly all actives have a fitted effect of over 40% in size
Target sequence (P08659 whole entry, looked up): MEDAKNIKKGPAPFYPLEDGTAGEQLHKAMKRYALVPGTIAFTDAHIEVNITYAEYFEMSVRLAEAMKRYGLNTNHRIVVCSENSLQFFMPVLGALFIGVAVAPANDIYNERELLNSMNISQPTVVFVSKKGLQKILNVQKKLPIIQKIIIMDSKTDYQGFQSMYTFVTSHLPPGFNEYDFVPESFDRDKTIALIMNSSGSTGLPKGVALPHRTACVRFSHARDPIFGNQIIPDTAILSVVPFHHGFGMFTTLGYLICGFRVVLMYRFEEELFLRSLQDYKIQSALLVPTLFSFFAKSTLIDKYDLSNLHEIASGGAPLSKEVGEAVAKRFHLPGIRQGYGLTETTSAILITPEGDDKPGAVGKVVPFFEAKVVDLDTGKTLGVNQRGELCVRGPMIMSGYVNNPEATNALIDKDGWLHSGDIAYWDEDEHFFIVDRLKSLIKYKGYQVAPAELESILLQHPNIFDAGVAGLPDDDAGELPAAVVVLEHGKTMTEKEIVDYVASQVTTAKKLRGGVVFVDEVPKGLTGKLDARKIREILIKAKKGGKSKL
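Firefly luciferase (PKLight detection mix) with 10 uM ATP in pH 7.2 imidazole buffer (KCl, MgCl2, Tween 20, BSA). Compounds tested across a concentration series (qHTS). Luminescence read after 8 min at ambient temperature.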
An asterisk follows results filed as active; i = inactive; ? = inconclusive; nt = no result shown; ! = repeats disagree; [ ] = dose if it differs, or a comment. Shown are actives, neighbours in structure and some others; about 3.2% of the full set was active somewhere. Potency is read from the fitted curve at half-maximal effect.

SMILES	GBA mod	PK Bst	Luciferase inh
Cc1nc2cc(NC(=O)N3c4ccccc4CC3C)ccc2o1 (stereo not drawn)	>77	?	13µM*
COc1ccc(-c2nc3cnc(N4CCOCC4)nc3n(C[C@H]3CCCO3)c2=O)cc1	nt	nt	0%[11.4 µM]
N#Cc1nc(-c2ccc(OCc3ccccc3)cc2)oc1NCc1ccco1	>77	nt	-4%
CN(C)C(=O)c1ccc(-c2nc(Nc3ccncc3)c3ccccc3n2)cc1	nt	nt	-10%[2.29 µM]
COc1ccccc1C(=O)Nc1ccc(C(=O)O)cc1	>77	>57	4%
Cc1ccc2c(c1)C(N1CCCC1=O)CC(c1ccco1)N2 (stereo not drawn)	>77	?	10µM*
COc1ccc(-c2nc(C#N)c(N3CCOCC3)o2)cc1OC	>77	nt	-1%
C=CCn1c(C(C)NC(=O)C(C)(C)C)nc2ccccc21 (stereo not drawn)	>77	>57	2%
OCCOCCN1CCN([C@@H](c2ccccc2)c2ccc(Cl)cc2)CC1	nt	nt	4%[25.5 µM]
CC(C)C1=CC2=CC[C@H]3[C@@](C)(CCC[C@]3(C)C(=O)O)[C@@H]2CC1	nt	nt	0%[11.4 µM]
CN(c1ccc(O)cc1)c1nc(-c2ccccc2)cs1	i	?	13µM*
CC(Oc1ccccc1)C(=O)Nc1ccc(C(N)=O)cc1 (stereo not drawn)	>77	>57	3%
O=C(O)[C@H]1CCCC[C@@H]1c1c2ccc(=O)c(O)c-2oc2c(O)c(O)ccc12	nt	nt	-3%[11.4 µM]
C/C(CCN1CCCCc2nc(C)c(C)cc21)=N\OC[C@@H](O)[C@@H]1O[C@@H]2OC(C)(C)O[C@@H]2[C@H]1O	nt	nt	2%[11.4 µM]
CC(=O)N1CCC[C@@]2(CCN(C(=O)Nc3cccc(C#N)c3)C2)C1	nt	nt	0%[11.4 µM]
Clc1ccccc1-c1nccc(NCc2cccs2)n1	nt	nt	-1%[2.29 µM]
NC(=O)C1CCCN(C(=O)Nc2cccc3ccccc23)C1 (stereo not drawn)	>77	>57	6%
O=C1CCC[C@@H](C(C(=O)OCc2ccccc2)C(=O)OCc2ccccc2)C1	nt	nt	-1%[11.4 µM]
COc1cc(C(=O)OC(C)C(=O)N2CCc3ccccc3C2)ccc1OCC(=O)N1CCOCC1 (stereo not drawn)	>77	11*	-2%
O=C(OCc1nc2ccccc2s1)c1cnccn1	>77	nt	?
O=c1c(-c2cccs2)nc2cnc(N3CCNCC3)nc2n1-c1ccccc1	nt	nt	1%[11.4 µM]
COc1ccc(Cc2nn3c(Cn4nnc5ccccc54)nnc3s2)cc1	>77	nt	16µM*
c1csc(-c2nnc(-c3ccc(N4CCOCC4)cc3)o2)c1	>77	?	3.2µM*
COc1ccc(NC(=O)C2CCCN(S(=O)(=O)c3ccc(C)cc3)C2)cc1OC (stereo not drawn)	>77	5.4*	3%
CCOC(=O)N1CC=C2C(C#N)=C(N)C(C#N)(C#N)[C@H](c3ccc(OCC)c(OCC)c3)[C@H]2C1	>77	>57	1%
SMILES	GBA mod	PK Bst	Luciferase inh
c1ccc(-c2noc(-c3ccc4ccccc4c3)n2)nc1	nt	0.16*	0.2µM*
CC(C)C[C@H](N)CSSC[C@@H](N)CC(C)C	nt	nt	1%
COc1ccc(NC(=O)c2cccs2)cc1OC	>77	>57	-10%
CS(=O)(=O)N1CCN(C(=O)c2cc(-c3cccs3)nc3ccccc23)CC1	>77	nt	-26%
COC(=O)c1ccc(COC(=O)C23CC4CC(CC(O)(C4)C2)C3)o1	>77	>57	-2%
N=C1C=CC(=C(c2ccc(N)cc2)c2ccc(N)cc2)C=C1	nt	nt	-15%[11.4 µM]
CCOC(=O)c1ccc(NCc2nc3ccccc3[nH]2)cc1	nt	nt	16µM*
COc1cc(O)c2c(=O)cc(-c3ccccc3)oc2c1	nt	nt	-4%[11.4 µM]
COc1ccc(N(C)S(=O)(=O)c2ccc3c(c2)CCC(=O)N3)cc1	>77	>57	4%
O=C(O)CCC(=O)N1CCN(c2ccc(C(=O)c3ccc(F)cc3)cc2)CC1	>77	>57	-3%
O=C(Nc1ccc(N2CCCC2=O)cc1)c1cccc(F)c1	>77	nt	-13%
CN(c1ccccc1C(=O)O)S(C)(=O)=O	>77	>57	0%
COc1cc(-c2noc(-c3ccco3)n2)cc(OC)c1OC	i	>57	-11%
CCC(c1nnc(SCC(=O)Nc2nnc(-c3ccccc3)o2)o1)N(C)C (stereo not drawn)	>77	>57	-4%
O=C(NCc1ccc(F)cc1)c1cc2ccccn2n1	nt	nt	-7%
COc1ccc(CNc2ncnc3ccc(-c4cccc(C#N)c4)cc23)c(OC)c1	nt	nt	-1%[2.29 µM]
COc1ccc(OC)c(CN2CCN(C(=O)c3cccc4ccccc34)CC2)c1	?	7.4*	3%
COCCn1c(=O)c(-c2ccc(Cl)cc2)nc2cncnc21	nt	nt	0%[11.4 µM]
CCCc1cc(C(=O)Nc2cccc(Cl)c2)no1	nt	nt	16µM*
CCOc1cc(-c2nc(-c3ccccc3OC)no2)cc(OCC)c1OCC	>77	>57	1%
CC1(C)Cc2ccccc2-c2nnc(-c3ccc(O)cc3)n21	8.4*	>57	-3%
Cc1cccc(NS(=O)(=O)c2ccc(C)c(C(=O)OCC(=O)Nc3cc(C)on3)c2)c1	11*	>57	-1%
Cn1cc(Cl)c(-c2nc3ccccc3[nH]2)n1	>77	i	25µM*
CCCN1Cc2cccc(C(=O)Nc3ccc4c(c3)OCCO4)c2C1=O	nt	nt	13µM*
COc1cccc(-c2nc(-c3ccccc3)no2)c1	i	9*	10µM*
SMILES	GBA mod	PK Bst	Luciferase inh
CCCn1nc(NS(=O)(=O)c2ccccc2)c2cc3ccccc3nc21	>77	>57	2%
COc1ccc2cnn(Cc3ccccc3)c(=O)c2c1OC	>77	?	3%
C=CCOC(=O)C1=C(C)OC(N)=C(C#N)C1c1ccoc1 (stereo not drawn)	nt	>26	0%[25.5 µM]
O=C(NCc1ccc2c(c1)OCO2)c1ccccn1	>77	>57	0%
N[C@H]1[C@@H](C(=O)O)[C@H]2C=C[C@H]1C2	nt	nt	3%[11.4 µM]
O=C(O)[C@@H]1CS[C@@]2(CCCN(Cc3ccccc3)C2)N1	nt	nt	3%[11.4 µM]
O=C(NCc1ccco1)c1cnn2c(C(F)(F)F)cc(-c3ccccc3)nc12	nt	nt	0%
Cc1c(C(=O)Nc2ccc(N3CCOCC3)cc2)oc2ccccc12	>77	?	2.5µM*
Cc1nc2cc(-c3ccccc3)ccc2o1	>77	nt	16µM*
O=c1cc(-c2ccccc2)oc2cc(O)cc(O)c12	nt	nt	13µM*
O=C(N/N=C1/C[C@@H](O)[C@@H](O)[C@@H]2[C@@H]3C(=O)N(Cc4ccccc4)C(=O)[C@H]3CC[C@@H]12)OCc1ccccc1	nt	nt	1%[11.4 µM]
CC(=O)Nc1c(I)c(C(=O)N[C@H]2[C@@H](O)[C@H](O)[C@H](CO)O[C@@H]2O)c(I)c(N(C)C(C)=O)c1I	nt	nt	4%[25.5 µM]
COC(=O)c1cccc(NC(=O)NC2CCCN2S(=O)(=O)c2ccc(Cl)cc2)c1 (stereo not drawn)	>77	9.5*	2%
Cc1ccc2[nH]c(=O)c(C(c3nnnn3C3CCCC3)N(Cc3cccnc3)Cc3ccco3)cc2c1 (stereo not drawn)	nt	>57	0%
CCc1nnc(NC(=O)c2ccc(S(=O)(=O)N(CC(C)C)CC(C)C)cc2)o1	?	>57	0%
O=C1[C@H]2[C@H]3[C@H](O)[C@H](O)C/C(=N/OC[C@@H](O)COCc4ccco4)[C@@H]3CC[C@@H]2C(=O)N1c1cccc(Oc2ccccc2)c1	nt	nt	0%[11.4 µM]
CCOC(=O)Cc1csc(NC(=O)c2ccc3c(c2)OCO3)n1	>77	nt	20µM*
COC(=O)C/C=C\[C@@H](C)[C@@H](/C=N\OCC[C@@H]1C=C[C@H](OC(C)=O)[C@H](COC(C)=O)O1)OC	nt	nt	0%[11.4 µM]
Brc1ccc(C2Nc3cccc4cccc(c34)N2)o1	nt	nt	-17%
CCOc1ccc(C(=O)Nc2nnn(CC)n2)cc1	?	nt	25µM*
CO[C@@H]1COC(=O)[C@H](CCSC)NC(=O)C/C=C\[C@@H](C)COC(=O)[C@@H]2CCCN2C(=O)C/C=C\[C@H]1C	nt	nt	3%[11.4 µM]
c1ccc(-c2noc(C34CC5CC(CC(C5)C3)C4)n2)nc1	>77	nt	16µM*
CC[C@H]1NC(=O)c2cc(S(N)(=O)=O)c(Cl)cc2N1	nt	nt	-3%[25.5 µM]
CC1CCc2cccc3c2N1c1cc(C#N)c(C#N)cc1O3 (stereo not drawn)	5*	i	1%
O=C(O)c1cc(N=Nc2ccc([N+](=O)[O-])cc2)ccc1O	nt	nt	-15%[11.4 µM]
